{"source": "ChEMBL document CHEMBL3988442", "about": "“University of Dundee, Small-Polar-MMV Screening Library” (2021)", "note": "In all, about 48,000 compounds went through this assay and about 13,000 (27%) showed an effect of 50% or more. Some of the results follow.", "data": [{"test_system": "Wolbachia pipientis", "experiment": "Anti-Wolbachia Cell-Based Screen", "format": "functional", "parameters": "scale not given: in the data most compounds retested in dose-response had high values", "conditions": "5 µM", "units": {"Percent Effect": "%"}, "values": [{"smiles": "CC(=O)N1CCc2c(nc(N(C)C)nc2NCc2cccs2)C1", "Percent Effect": 5.703}, {"smiles": "COc1cc2nc3n(c(=O)c2cc1OC)CCN(C(=O)C(C)(C)C)CC3", "Percent Effect": 130.5}, {"smiles": "CCN(C(=O)c1cc(C)nc2ccccc12)C1CC(=O)NC1=O", "note": "(centres undefined)", "Percent Effect": 9.266}, {"smiles": "Cc1cc(CCC(=O)N(C)C)nc(C2CCCCN2)n1.Cl.Cl", "note": "(centres undefined)", "Percent Effect": 123.4}, {"smiles": "Cc1cnn(CCNCC(=O)NC2(C#N)CCCC2)c1", "Percent Effect": 1.433}, {"smiles": "CCn1cc(CN2CCCN(C(=O)c3sccc3C#N)CC2)cn1", "Percent Effect": -3.745}, {"smiles": "CCC(C)C(=O)N(Cc1ccccn1)C1CC1", "note": "(centres undefined)", "Percent Effect": -10.35}, {"smiles": "Cc1ccc(Oc2ncccc2CNS(=O)(=O)N2CCOCC2)cn1", "Percent Effect": 3.348}, {"smiles": "CC(C)[C@H](N)C(=O)N1CCSc2ccccc2C1.Cl", "Percent Effect": 101.9}, {"smiles": "CS(=O)(=O)c1ccc(OCCNCc2ccc(F)cc2F)cc1", "Percent Effect": -10.65}, {"smiles": "O=C(NCCCO)Nc1cccc(Cl)c1F", "Percent Effect": -20.85}, {"smiles": "CC1CCN(C)c2ccccc2N1C(=O)c1ccn(C)c(=O)c1", "note": "(centres undefined)", "Percent Effect": -9.489}, {"smiles": "CCNC(=O)[C@@H]1C[C@@H](NC(=O)c2cc(C)on2)CN1Cc1ccccn1", "Percent Effect": 121.6}, {"smiles": "Cc1nccn1-c1cc(CNC(=O)COCC2CC2)ccn1", "Percent Effect": -10.58}, {"smiles": "Cc1nc(C)c(C(=O)Nc2cnn(CC(=O)NC3CCCC3)c2)s1", "Percent Effect": 111.4}, {"smiles": "C[C@@H]1CN(CC(C)(C)N2CCCCC2)C[C@@]1(O)C1CC1", "Percent Effect": 17.38}, {"smiles": "CC(CO)NCc1csc2c1CCCC2", "note": "(centres undefined)", "Percent Effect": 1.325}, {"smiles": "Cc1nc(CN2CCN(c3ccc(SC(C)C)nn3)CC2)cs1", "Percent Effect": 68.89}, {"smiles": "CC1c2ncc(Cn3cncn3)n2CCN1C1CCOCC1.O=C(O)C(F)(F)F", "note": "(centres undefined)", "Percent Effect": -16.95}, {"smiles": "CSCc1cccc(S(=O)(=O)N2CCSCC2)c1", "Percent Effect": 9.116}, {"smiles": "Cc1nn(CC(=O)N2CCN(c3ccccc3F)CC2)c(C)c1Cl", "Percent Effect": 4.996}, {"smiles": "Cc1cnn(CC2CCCN2CC(=O)NCc2ccccn2)c1", "note": "(centres undefined)", "Percent Effect": 118.9}, {"smiles": "Cc1nn(C)c2ncnc(N3CCCC(OCc4cccnc4)C3)c12", "note": "(centres undefined)", "Percent Effect": 4.594}, {"smiles": "OCCN1CCN(Cc2coc(-c3ccccc3Cl)n2)CC1", "Percent Effect": 6.785}, {"smiles": "COCCCNC(=O)N1CCC(CNC(=O)c2cnn(C)c2)CC1", "Percent Effect": 114}, {"smiles": "CN(C)Cc1nn(C)c2c1CN(C(=O)Nc1cccc(F)c1)C2", "Percent Effect": -15.2}, {"smiles": "COc1cccc(S(=O)(=O)N2C[C@@H](N(C)C)[C@H](C(C)C)C2)c1", "Percent Effect": -6.322}, {"smiles": "Cc1cc(SC(C)(C)C)ccc1NC(C)C(=O)NC(N)=O", "note": "(centres undefined)", "Percent Effect": 0.5682}, {"smiles": "CCC(CC)CNCC1(S(C)(=O)=O)CCOCC1", "Percent Effect": -4.414}, {"smiles": "CN(Cc1cccnc1)Cc1cncc2c1CCN(Cc1ccoc1)C2.Cl.Cl.Cl", "Percent Effect": 98.31}, {"smiles": "COc1cccc(CC2(C(=O)O)CCN(c3ccc(Cl)cn3)CC2)c1", "Percent Effect": -33.64}, {"smiles": "c1c(CN2CCOCC2)nc2n1CCN(C1CCOCC1)C2", "Percent Effect": 79.69}, {"smiles": "CN(Cc1nnc(C2CC2)o1)C1CCN(CCc2cccs2)C1", "note": "(centres undefined)", "Percent Effect": -15.6}, {"smiles": "CN1CCOC(CNCc2csc(C3CCCCC3)n2)C1", "note": "(centres undefined)", "Percent Effect": 102.8}, {"smiles": "Cc1cc(C)c(CNC(=O)NCC2CCCO2)c(=O)[nH]1", "note": "(centres undefined)", "Percent Effect": -10.27}, {"smiles": "O=C(c1cncs1)N1CCc2[nH]nc(Nc3ccccc3)c2C1", "Percent Effect": 117.5}, {"smiles": "CCOCCC(=O)N1CCCCC1CCn1cccn1", "note": "(centres undefined)", "Percent Effect": -10.55}, {"smiles": "CCOc1ccnc(N2CCN(CCOC)CC2)n1", "Percent Effect": -0.8063}, {"smiles": "CC(=O)N1CCCN(C(=O)NCCc2cc(Cl)cc(Cl)c2)CC1", "Percent Effect": 8.517}, {"smiles": "CN(C)C(=O)N1CCN(C(=O)CCc2ccccc2)[C@H]2CS(=O)(=O)C[C@H]21", "Percent Effect": -4.375}, {"smiles": "CC(NC1(CNS(C)(=O)=O)CCCC1)c1ccccc1", "note": "(centres undefined)", "Percent Effect": -3.236}, {"smiles": "CC(C(=O)N1CCCC1)S(=O)(=O)Cc1noc(C(C)(C)C)n1", "note": "(centres undefined)", "Percent Effect": -6.108}, {"smiles": "Cc1noc(C)c1CN1CCN(C(=O)CCn2cncn2)CC1", "Percent Effect": -2.995}, {"smiles": "Cn1cc(S(=O)(=O)NCC(C)(O)c2ccsc2)cn1", "note": "(centres undefined)", "Percent Effect": 76.2}, {"smiles": "C[C@H](CCO)NS(=O)(=O)c1ccc(Br)cn1", "Percent Effect": 0.586}, {"smiles": "Cc1n[nH]c(-c2ccc(NC(=O)C(C)N3CCN(C)CC3)cc2)n1", "note": "(centres undefined)", "Percent Effect": 0.753}, {"smiles": "Cc1ccc(C(=O)N2CCO[C@H]3[C@H](OCCN(C)C)CC[C@@H]32)o1.O=C(O)C(F)(F)F", "Percent Effect": 8.027}, {"smiles": "Cc1nc(CN(C)C2CCN(Cc3ccno3)C2)no1", "note": "(centres undefined)", "Percent Effect": 0.1776}, {"smiles": "CN(C)C(=O)CN1C[C@H]2CCN(C(=O)C3CCCO3)CC[C@H]2S1(=O)=O", "note": "(some centres undefined)", "Percent Effect": -8.272}, {"smiles": "Fc1ccccc1CN1C[C@@H](OCc2ccncc2)[C@H]2OCCC[C@H]21.O=C(O)C(F)(F)F.O=C(O)C(F)(F)F", "Percent Effect": 11.15}, {"smiles": "CCc1noc(CS(=O)(=O)C(C)c2nc(C3CC3)no2)n1", "note": "(centres undefined)", "Percent Effect": -17.73}, {"smiles": "CN1CCN(c2cnn(CCn3cccn3)c(=O)c2)CC1", "Percent Effect": 1.729}, {"smiles": "COC[C@@]12CCC[C@@H]1CN(C(=O)CN(C)C)C2.O=C(O)C(F)(F)F", "Percent Effect": 107.5}, {"smiles": "Cc1ccc(CN2CCOCC3(C2)CN(c2ccc(C)s2)C(=O)CO3)o1.O=C(O)C(F)(F)F", "note": "(centres undefined)", "Percent Effect": 3.651}, {"smiles": "CC(C)(C)c1ccc(C2(C(=O)NCCS(C)(=O)=O)CC2)cc1", "Percent Effect": 2.157}, {"smiles": "COc1ccc(F)c(F)c1CN1CCN(CC(C)C)C(=O)C1C", "note": "(centres undefined)", "Percent Effect": 1.65}, {"smiles": "O=C(NC1CC1)c1cc(NC(=O)N2CCCC(O)C2)ccc1Cl", "note": "(centres undefined)", "Percent Effect": -7.994}, {"smiles": "CN(C)C(=O)C1CN(Cc2cccs2)CCN(S(C)(=O)=O)C1", "note": "(centres undefined)", "Percent Effect": 110.5}, {"smiles": "CCc1nc(-c2cncnc2C2CCCNC2)no1.Cl", "note": "(centres undefined)", "Percent Effect": 115.3}]}]}
